# Measurements: PubChem BioAssay (EPA / NIEHS)
# Records with an inconclusive call do not appear. Active and inactive are the calls of the source. The calls were made as follows: active = hit-call score of the fitted dose curve at least 0.9, where 1 is the maximum; inconclusive = response in the unintended direction; inactive = score below 0.9.
# Tested on: not listed separately
# Assay: TOX21_p53_BLA_p3_viability: Viability Assessment in the Tox21 HCT-116 p53 Agonism Beta-lactamase Assay, Phase 3 (AID 2283593);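 also: cells exposed to compound for 16 h before reading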
# Summary of the method: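 HCT116 cells, 4000/well, dosed 5 h after plating by pin transfer (217-fold dilution from DMSO stock) and incubated 16 h at 37C, 5% CO2. Viability read as ATP luminescence with CellTiter-Glo after 30 min at room temperature.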
SMILES,outcome,AC50
CC(=O)CC(=O)Nc1ccc(S(=O)(=O)O)cc1,inactive,
Cc1ccccc1C(=O)Nc1ccc(C(=O)N2CCCC(O)c3cc(Cl)ccc32)c(C)c1 (stereo unspecified),inactive,
Cc1ccc(C(C)(C)c2ccc(C)cc2)cc1,inactive,
COc1cc(C[C@@H]2NCCc3cc(O)c(O)cc32)cc(OC)c1OC,inactive,
CCCCOc1ccc(OCCCN2CCOCC2)cc1,inactive,
C=CCCCCCCCCCCC,inactive,
CCCCCCCCCCCCCCCC(=O)O[C@@H]1CC(C)=C(/C=C/C(C)=C/C=C/C(C)=C/C=C/C=C(C)/C=C/C=C(C)/C=C/C2=C(C)C[C@@H](OC(=O)CCCCCCCCCCCCCCC)CC2(C)C)C(C)(C)C1,,36.2 µM (active)
CCOC(=O)[C@H](CCc1ccccc1)N[C@@H](C)C(=O)N1Cc2cc(OC)c(OC)cc2C[C@H]1C(=O)O,inactive,
Cc1ccc(N)nc1,inactive,
CCCCOC(=O)C(=O)OCCCC,inactive,
CCCCNC(=O)NCCCC,inactive,
N[C@H]1CN(c2c(F)cc3c(=O)c(C(=O)O)cn(C4C[C@H]4F)c3c2Cl)CC12CC2 (stereo partly specified),inactive,
CN1CCCC(CC2c3ccccc3Sc3ccccc32)C1 (stereo unspecified),inactive,
CC(C)Cc1ccc([C@H](C)C(=O)O)cc1,inactive,
C=C1C(=O)O[C@H]2[C@H]1CC/C(C)=C/CC[C@@]1(C)O[C@@H]21,inactive,
CC(CC(=O)O)CC(C)(C)C (stereo unspecified),inactive,
CC1=C(/C=C/C(C)=C/C=C/C(C)=C/C=C/C=C(C)/C=C/C=C(C)/C=C/C2=C(C)C(=O)CCC2(C)C)C(C)(C)CCC1=O,inactive,
CCc1ccc(Br)cc1,inactive,
CN=C(NC#N)Nc1ccc(C2=NNC(=O)CC2C)cc1 (stereo unspecified),inactive,
CC(C)(CCl)c1ccccc1,inactive,

SMILES,outcome,AC50
O=C(Cn1c(=O)sc2ccc(Cl)cc21)N1CCN(CCO)CC1,inactive,
CC(=O)c1cnccn1,inactive,
CCC=C1OC(=O)c2ccccc21,inactive,
CCNS(=O)(=O)c1ccc(C)cc1,inactive,
O=C1N=C2SCCN2C(=O)C1Cc1ccc(Cl)cc1 (stereo unspecified),inactive,
COC(=O)c1cc(C(=O)OC)cc(S(=O)(=O)O)c1,inactive,
CS(=O)(=O)O,inactive,
COc1cc2c(cc1OC)C(C(C(=O)N(CCc1ccc(OC)c(OC)c1OC)CCc1ccc(OC)c(OC)c1OC)c1ccccc1)=NCC2 (stereo unspecified),inactive,
NCCCC(O)(P(=O)(O)O)P(=O)(O)O,inactive,
Cc1cc([N+](=O)[O-])ccc1N,inactive,
O=c1oc2c(O)c(O)cc3c(=O)oc4c(O)c(O)cc1c4c23,inactive,
Cn1cnc2ncnc(N)c21,inactive,
COc1ccc(CC2c3cc(OC)c(OC)cc3CC[N+]2(C)CCC(=O)OCCCCCOC(=O)CC[N+]2(C)CCc3cc(OC)c(OC)cc3C2Cc2ccc(OC)c(OC)c2)cc1OC (stereo unspecified),inactive,
CO[C@H]1O[C@@H]2O[C@@]3(C)CC[C@H]4[C@H](C)CC[C@@H]([C@H]1C)[C@@]24OO3,inactive,
O=S(=O)(O)c1cccc(S(=O)(=O)O)c1,inactive,
c1ccc2c(c1)ccc1c3ccccc3ccc21,inactive,
O=C(O)c1ccc(NC(=O)[C@H](Cc2ccc(O)cc2)NC(=O)c2ccccc2)cc1,inactive,
C/C=C(/CC[C@@H](C)[C@H]1CC[C@H]2C3=CC[C@H]4[C@H](C)[C@@H](O)CC[C@]4(C)[C@H]3CC[C@]12C)C(C)C,inactive,
Oc1ccc(CCNCCCCCCNCCc2ccccc2)cc1O,inactive,

# Target: Cellular tumor antigen p53 (Homo sapiens) (UniProt P04637)
# Assay: TOX21_p53_BLA_p3_ratio: Tox21 HCT-116 p53 Agonism Beta-lactamase Assay, Ratio, Phase 3 (AID 2283596)
# Summary of the method: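 Cells were seeded at 4000/well, rested 5 h at 37C, then dosed with DMSO compound solutions (217-fold dilution) for 16 h. CCF4-AM substrate was loaded for 2 h at room temperature, and the 460/530 nm emission ratio was fitted for gain of signal versus DMSO.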
# Sequence of Cellular tumor antigen p53 (Homo sapiens) (P04637 whole entry, looked up): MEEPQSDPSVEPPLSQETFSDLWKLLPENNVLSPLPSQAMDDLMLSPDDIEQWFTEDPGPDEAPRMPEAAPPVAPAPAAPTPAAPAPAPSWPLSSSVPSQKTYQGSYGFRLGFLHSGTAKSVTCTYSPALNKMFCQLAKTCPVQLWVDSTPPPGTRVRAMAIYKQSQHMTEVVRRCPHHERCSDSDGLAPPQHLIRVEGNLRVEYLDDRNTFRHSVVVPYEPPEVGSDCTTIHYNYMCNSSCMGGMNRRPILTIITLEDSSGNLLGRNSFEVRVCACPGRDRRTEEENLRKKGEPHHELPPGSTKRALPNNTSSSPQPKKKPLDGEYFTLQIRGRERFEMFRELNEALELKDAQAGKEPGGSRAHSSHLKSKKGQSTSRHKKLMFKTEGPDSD
SMILES,outcome,AC50
CC(=O)CC(=O)Nc1ccc(S(=O)(=O)O)cc1,inactive,
Cc1ccccc1C(=O)Nc1ccc(C(=O)N2CCCC(O)c3cc(Cl)ccc32)c(C)c1 (stereo unspecified),inactive,
Cc1ccc(C(C)(C)c2ccc(C)cc2)cc1,inactive,
COc1cc(C[C@@H]2NCCc3cc(O)c(O)cc32)cc(OC)c1OC,inactive,
CCCCOc1ccc(OCCCN2CCOCC2)cc1,inactive,
CCCCCCCCCCCCCCCC(=O)O[C@@H]1CC(C)=C(/C=C/C(C)=C/C=C/C(C)=C/C=C/C=C(C)/C=C/C=C(C)/C=C/C2=C(C)C[C@@H](OC(=O)CCCCCCCCCCCCCCC)CC2(C)C)C(C)(C)C1,inactive,
CCOC(=O)[C@H](CCc1ccccc1)N[C@@H](C)C(=O)N1Cc2cc(OC)c(OC)cc2C[C@H]1C(=O)O,inactive,
CCCCNC(=O)NCCCC,inactive,
N[C@H]1CN(c2c(F)cc3c(=O)c(C(=O)O)cn(C4C[C@H]4F)c3c2Cl)CC12CC2 (stereo partly specified),inactive,
CN1CCCC(CC2c3ccccc3Sc3ccccc32)C1 (stereo unspecified),inactive,
C=C1C(=O)O[C@H]2[C@H]1CC/C(C)=C/CC[C@@]1(C)O[C@@H]21,,34.3 µM (active)
CC1=C(/C=C/C(C)=C/C=C/C(C)=C/C=C/C=C(C)/C=C/C=C(C)/C=C/C2=C(C)C(=O)CCC2(C)C)C(C)(C)CCC1=O,inactive,
CN=C(NC#N)Nc1ccc(C2=NNC(=O)CC2C)cc1 (stereo unspecified),inactive,
O=C(Cn1c(=O)sc2ccc(Cl)cc21)N1CCN(CCO)CC1,inactive,
CC(=O)c1cnccn1,inactive,
CCNS(=O)(=O)c1ccc(C)cc1,inactive,
COC(=O)c1cc(C(=O)OC)cc(S(=O)(=O)O)c1,inactive,
COc1cc2c(cc1OC)C(C(C(=O)N(CCc1ccc(OC)c(OC)c1OC)CCc1ccc(OC)c(OC)c1OC)c1ccccc1)=NCC2 (stereo unspecified),inactive,
NCCCC(O)(P(=O)(O)O)P(=O)(O)O,inactive,
Cc1cc([N+](=O)[O-])ccc1N,inactive,
O=c1oc2c(O)c(O)cc3c(=O)oc4c(O)c(O)cc1c4c23,inactive,
Cn1cnc2ncnc(N)c21,inactive,
CO[C@H]1O[C@@H]2O[C@@]3(C)CC[C@H]4[C@H](C)CC[C@@H]([C@H]1C)[C@@]24OO3,inactive,
O=S(=O)(O)c1cccc(S(=O)(=O)O)c1,inactive,
c1ccc2c(c1)ccc1c3ccccc3ccc21,inactive,
O=C(O)c1ccc(NC(=O)[C@H](Cc2ccc(O)cc2)NC(=O)c2ccccc2)cc1,inactive,
Oc1ccc(CCNCCCCCCNCCc2ccccc2)cc1O,inactive,
